Assay results from the supplement of paper PMC6411743.
± gives the standard deviation of the averaged measurements. The full data set covers some 6,200 targets. This sample favours those with the largest changes.

Assays:
Test in all cases: NP40-soluble protein abundance relative to vehicle (solubility fold change) (ratio); higher = more soluble protein in presence of AMP-PNP
[1] = biological target: T1, GALNS (UniProt P34059)
T1 sequence (whole entry): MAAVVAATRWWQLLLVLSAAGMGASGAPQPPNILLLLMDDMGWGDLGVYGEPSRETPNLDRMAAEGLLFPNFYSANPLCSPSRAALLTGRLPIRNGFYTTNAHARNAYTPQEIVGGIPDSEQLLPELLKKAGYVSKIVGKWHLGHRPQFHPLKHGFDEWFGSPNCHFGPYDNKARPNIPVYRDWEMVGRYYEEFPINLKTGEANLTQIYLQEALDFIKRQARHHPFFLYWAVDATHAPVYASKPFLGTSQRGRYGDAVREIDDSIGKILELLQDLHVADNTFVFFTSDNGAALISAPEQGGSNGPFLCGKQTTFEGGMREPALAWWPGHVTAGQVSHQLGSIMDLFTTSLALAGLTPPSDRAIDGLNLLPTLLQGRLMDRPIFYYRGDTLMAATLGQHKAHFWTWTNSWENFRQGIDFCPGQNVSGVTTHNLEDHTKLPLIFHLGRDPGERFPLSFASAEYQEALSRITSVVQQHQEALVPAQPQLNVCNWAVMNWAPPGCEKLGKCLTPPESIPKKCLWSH
Procedure, shortened: (§1)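 Jurkat crude lysate prepared with a Dounce homogeniser was treated at eight concentrations spanning 0.1 to 10 mM, 10 min at room temperature then 3 min at 37 °C. Solubilisation with 0.8% NP40 and benzonase and ultracentrifugation preceded TMT labelling of the supernatant for LC-MS/MS. Fold change against the detergent-processed vehicle was determined per replicate from vsn-normalised intensities, across three independent experiments.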

[2] = biological target: T2, MFN2 (UniProt O95140)
T2 sequence (whole entry): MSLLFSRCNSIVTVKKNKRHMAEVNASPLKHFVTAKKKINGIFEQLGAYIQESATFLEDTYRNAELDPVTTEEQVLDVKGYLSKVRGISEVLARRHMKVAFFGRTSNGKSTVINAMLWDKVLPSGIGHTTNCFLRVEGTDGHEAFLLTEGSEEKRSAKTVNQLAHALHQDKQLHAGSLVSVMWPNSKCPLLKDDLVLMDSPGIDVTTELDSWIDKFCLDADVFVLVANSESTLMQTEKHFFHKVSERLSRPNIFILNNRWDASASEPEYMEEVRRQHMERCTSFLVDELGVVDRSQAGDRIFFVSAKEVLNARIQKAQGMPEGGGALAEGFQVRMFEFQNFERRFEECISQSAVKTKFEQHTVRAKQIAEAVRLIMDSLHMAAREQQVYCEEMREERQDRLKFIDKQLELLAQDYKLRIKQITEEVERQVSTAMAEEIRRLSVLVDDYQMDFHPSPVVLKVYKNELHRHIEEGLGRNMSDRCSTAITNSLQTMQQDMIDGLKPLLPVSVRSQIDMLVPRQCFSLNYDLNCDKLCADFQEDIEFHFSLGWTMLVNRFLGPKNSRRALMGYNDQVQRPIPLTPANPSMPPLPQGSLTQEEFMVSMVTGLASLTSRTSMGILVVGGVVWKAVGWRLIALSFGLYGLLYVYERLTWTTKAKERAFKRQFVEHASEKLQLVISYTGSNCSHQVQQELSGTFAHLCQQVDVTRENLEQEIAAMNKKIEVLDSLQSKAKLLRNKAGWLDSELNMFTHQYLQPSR
Procedure, shortened: as §1

[3] = biological target: T3, PPM1F (UniProt P49593)
T3 sequence (whole entry): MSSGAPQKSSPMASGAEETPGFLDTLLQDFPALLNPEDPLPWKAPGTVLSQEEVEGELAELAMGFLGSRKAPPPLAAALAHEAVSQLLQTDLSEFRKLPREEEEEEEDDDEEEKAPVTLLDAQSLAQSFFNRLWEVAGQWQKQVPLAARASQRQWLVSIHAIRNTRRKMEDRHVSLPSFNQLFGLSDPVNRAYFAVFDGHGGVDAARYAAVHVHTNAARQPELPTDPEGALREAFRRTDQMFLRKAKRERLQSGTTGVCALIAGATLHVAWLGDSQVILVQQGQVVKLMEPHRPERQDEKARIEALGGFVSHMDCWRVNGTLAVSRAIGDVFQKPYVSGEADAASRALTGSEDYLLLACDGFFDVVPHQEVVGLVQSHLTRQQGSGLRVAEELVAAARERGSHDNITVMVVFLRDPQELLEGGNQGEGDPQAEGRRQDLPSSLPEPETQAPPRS
Procedure, shortened: as §1

Nc1ncnc2c1ncn2[C@@H]1O[C@H](COP(=O)(O)OP(=O)(O)NP(=O)(O)O)[C@@H](O)[C@H]1O [adenylyl imidodiphosphate]
NP40-soluble protein abundance ([1]; concentration: 1mM): 0.986 ± 0.018
NP40-soluble protein abundance ([1]; concentration: 2mM): 0.972 ± 0.011
NP40-soluble protein abundance ([1]; concentration: 4mM): 0.957 ± 0.04
NP40-soluble protein abundance ([1]; concentration: 6mM): 0.963 ± 0.019
NP40-soluble protein abundance ([1]; concentration: 8mM): 0.933 ± 0.034
NP40-soluble protein abundance ([1]; concentration: 10mM): 0.975 ± 0.027
NP40-soluble protein abundance ([2]; concentration: 1mM): 1.01 ± 0.064
NP40-soluble protein abundance ([2]; concentration: 2mM): 0.956 ± 0.032
NP40-soluble protein abundance ([2]; concentration: 4mM): 1.01 ± 0.074
NP40-soluble protein abundance ([2]; concentration: 6mM): 0.965 ± 0.037
NP40-soluble protein abundance ([2]; concentration: 8mM): 0.986 ± 0.049
NP40-soluble protein abundance ([2]; concentration: 10mM): 0.989 ± 0.024
NP40-soluble protein abundance ([3]; concentration: 1mM): 1.028 ± 0.0057
NP40-soluble protein abundance ([3]; concentration: 2mM): 1.019 ± 0.0062
NP40-soluble protein abundance ([3]; concentration: 4mM): 1.03 ± 0.011
NP40-soluble protein abundance ([3]; concentration: 6mM): 1.014 ± 0.0081
NP40-soluble protein abundance ([3]; concentration: 8mM): 1.02 ± 0.013
NP40-soluble protein abundance ([3]; concentration: 10mM): 1.04 ± 0.018
